# This is a sample that favours compounds with a hit; in the whole collection about 31% have one here.
# PLAP act: human PLAP activation; P05187; purified PLAP enzyme, luminescent substrate read-out; active compounds read high; activation fold at 20 µM; hit rate 1.2% among 96,000; in the data active = activation fold above about 2
# CYP2C9 activ: increases human cytochrome P450 2C9 activity; P11712; recombinant CYP2C9, luciferin-H conversion, luminescence; active compounds read high; factor 1 = untreated enzyme, 0 = blocked; activation factor at 5 µM; hit rate 1.4% among 96,000; AID 1024;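 active = activation factor of 2 or more for CYP2C9 at a 5 µM dose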;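 also: 0 = sulfaphenazole-blocked wells and 1 = vehicle-only wells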
# Target sequence (P11712 whole entry, looked up): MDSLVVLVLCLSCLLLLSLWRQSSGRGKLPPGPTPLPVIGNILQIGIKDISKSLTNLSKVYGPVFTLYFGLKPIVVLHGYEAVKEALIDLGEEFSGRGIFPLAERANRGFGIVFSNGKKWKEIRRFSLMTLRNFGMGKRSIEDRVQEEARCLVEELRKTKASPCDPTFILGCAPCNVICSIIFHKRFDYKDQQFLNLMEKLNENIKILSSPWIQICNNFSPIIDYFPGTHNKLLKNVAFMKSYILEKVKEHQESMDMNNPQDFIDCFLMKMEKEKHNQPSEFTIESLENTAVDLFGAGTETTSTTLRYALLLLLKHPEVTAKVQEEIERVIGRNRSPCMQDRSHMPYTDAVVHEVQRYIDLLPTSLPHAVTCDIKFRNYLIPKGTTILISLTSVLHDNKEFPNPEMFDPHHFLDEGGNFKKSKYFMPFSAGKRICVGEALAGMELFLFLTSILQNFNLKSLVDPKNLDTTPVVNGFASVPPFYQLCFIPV
# CYP2C9 inh: human CYP2C9 inhibition. CYP2C9 Supersomes, luciferin-H conversion, luminescence. inhibition, % at 5 µM. AID 777. hit rate 20% among 96,000. P11712;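 active = blocking of liver enzyme CYP2C9 beyond about 50% at 5 µM, limit read from the data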
# CYP2C19 act: cytochrome P450 2C19 (human) activation | P33261 | activation factor at 5 µM | recombinant CYP2C19, luciferin-H EGE luminescence; active compounds read high; 0 = fully inhibited enzyme, 1 = untreated enzyme | 96,000 tested, under 10 active;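 active = activation factor of at least 2 at 5 µM in the primary screen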;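 also: 0 = wells with 2.5 mM tranylcypromine and 1 = vehicle-only wells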
# CYP2C19 inh: human CYP2C19 inhibition. P33261. CYP2C19 Supersomes, luciferin-H EGE luminescence, 30 min. inhibition, % at 5 µM. hit rate 21% among 96,000. AID 778;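 active = CYP2C19 inhibition above a set limit at 5 µM in the primary screen, cut at about 50% in these data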;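 also: plate controls were negative control wells for no effect and 2.5 mM tranylcypromine positive control for full effect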
# * marks the source's active call; other numbers are inactive results.
SMILES,PLAP act,CYP2C9 activ,CYP2C9 inh,CYP2C19 act,CYP2C19 inh
O=C(NCCN1CCN(c2ccccc2)CC1)c1ccc(NC(=O)C2CCCO2)cc1 (stereo not drawn),1.3,1.1,-5,0.5,52*
COC(=O)[C@H](C)NC(=O)COc1ccccc1,0.9,1,-4,1,-2
Cc1cc(=O)oc2cc(OCc3cc4c(cc3Cl)OCO4)ccc12,1.1,0.7,30,0.9,15
Cc1ccc(-c2nnc(SCc3nc4ccccc4[nH]3)n2Cc2ccco2)cc1,1,0.5,46,0.9,15
O=S(=O)(Nc1nc2ccccc2nc1N1CCN(c2ccccn2)CC1)c1ccc(Cl)cc1,1.5,0,100*,0.7,34
Cn1c(=O)oc2cc(S(=O)(=O)N3CCC(C(=O)NCC4COc5ccccc5O4)CC3)ccc21 (stereo not drawn),0.9,1.3,-29,1.1,-15
O=c1c2cc(N3CCOCC3)ccc2[nH]c(=S)n1CCCN1CCN(c2ccccc2F)CC1,1.3,0.8,19,1,3
CCOC(=O)C1=C(CS(=O)(=O)c2ccc(F)c(C)c2)NC(=O)NC1c1ccc(O)c(O)c1 (stereo not drawn),1.8,0.9,8,0.3,69*
CCOc1ccc(-c2nnn(CC(=O)NCc3ccco3)n2)cc1,0.9,0.8,19,0.8,23
O=S(=O)(Nc1ccc(S(=O)(=O)Nc2cccc3ccccc23)cc1)c1ccccc1,1.3,0.1,90*,0.2,83*
O=C1c2ccccc2NC(c2cccc(Cl)c2)N1N=C1CCCCCC1 (stereo not drawn),0.9,0.9,7,0.7,29
O=S(=O)(c1ccccc1F)N1CCN(Cc2nc3ccccc3[nH]2)CC1,1.4,1.8,-81,0.4,55*
O=C(CSc1nc2ccccc2o1)NCCOc1ccccc1,1,0.3,68*,0.1,89*
O=S(=O)(NCc1ccc2c(c1)OCO2)c1ccc2c(c1)oc1ccccc12,0.9,0.8,23,1,-1
O=C(C1CCN(C2CC(=O)N(Cc3ccccc3)C2=O)CC1)N1CCCCCC1 (stereo not drawn),2*,1,0,1,-5
COc1ccc(OC)c(NC(=O)CSc2nnnn2-c2ccc3c(c2)OCO3)c1,1,1.1,-6,1,4
N#Cc1ccccc1NC(=O)Nc1cccs1,1,1.2,-25,1.2,-22
N#Cc1ccc(CSc2nnc(NC(=O)C3CCCO3)s2)cc1 (stereo not drawn),1.1,0.8,19,0.8,20
COc1ccccc1C(=O)NC(C)c1nc2ccccc2[nH]1 (stereo not drawn),0.9,0.5,55*,0.4,56*
CC(=O)Nc1ccc(S(=O)(=O)Nc2nc3ccccc3nc2N2CCCCCC2)cc1,1.1,0.3,70*,0.8,23
CCOC(=O)c1cccc(NC(=O)N[C@@H](C)C(=O)OC)c1,0.8,0.9,6,0.9,13
CCN(C(=O)c1cc2cc(OC)ccc2oc1=O)c1ccccc1,0.8,0.6,36,0.8,16
O=C(Nc1cccc(C(=O)N2CCN(Cc3ccccc3)CC2)c1)c1ccccc1,1.6,1,-2,0.2,83*
Cc1ccc(-n2nnnc2SCC(=O)NNC(=O)c2ccco2)cc1C,2.3*,2*,-95,1,-2
CCn1c(N2CCN(C(=S)NCC(C)C)CC2)nc2ccccc21,0.9,1.1,-6,0.7,28
SMILES,PLAP act,CYP2C9 activ,CYP2C9 inh,CYP2C19 act,CYP2C19 inh
O=S(=O)(c1ccc(Oc2ccc(S(=O)(=O)N3CCOCC3)cc2)cc1)N1CCOCC1,0.9,1.1,-14,1,-2
O=C(Cc1ccccc1)NC1CCN(S(=O)(=O)c2cccc(F)c2)CC1,0.9,0.9,9,0.3,73*
COc1ccc(-c2nc3c(n2O)CCCC3=O)cc1OC,0.9,1.1,-7,1.1,-5
O=[N+]([O-])c1ccc(S(=O)(=O)N2CCN(Cc3c[nH]c4ccccc34)CC2)cc1,1.1,0.8,15,0.9,14
CC(/C=C\c1cccnc1)=C/C(=O)O,1.1,0.9,6,1,-4
COc1ccc(Cl)cc1CN1CCN(c2nc(C)cc(C)c2C#N)CC1,1.6,0.2,79*,0.1,92*
COc1ccc(CN(Cc2ccccn2)C(=O)CN2C(=O)COc3ccccc32)cc1,0.9,0.6,42,0.5,47
Cc1ccc(NC(=O)Cc2nc(CSc3nnc(-c4ccc5c(c4)OCO5)o3)cs2)cc1,0.9,0.8,20,0.4,61*
c1cncc(C2Nc3ccccc3-c3nc4ccccc4n32)c1 (stereo not drawn),0.9,0.4,57*,0.6,37
Cc1ccc(O)c(-c2cc3ccccc3[nH]2)c1,1.3,0.2,80*,0.5,54*
Cc1cccc(-c2c3c(=O)n(C)c(=O)n(C)c3cn2CCO)c1,1.1,1.1,-12,1.2,-16
O=C1c2[nH]nc(-c3ccccc3O)c2C(c2ccccc2F)N1Cc1ccco1 (stereo not drawn),1.6,0.1,95*,0.1,85*
COc1cc(/C=C2/N=C(c3ccccc3F)OC2=O)cc(Cl)c1OS(C)(=O)=O,1.2,0.7,26,0.9,15
Fc1ccc(-c2csc3ncnc(Nc4ccc(N5CCOCC5)cc4)c23)cc1,1.3,0.7,27,0.7,35
CC(=C/c1ccccc1)/C=N/n1c(-c2ccco2)n[nH]c1=S,1.1,0.7,26,0.8,17
N#Cc1c(NC(=O)CSc2ncn(-c3ccccc3)n2)sc2c1CCCC2,0.9,0.1,90*,0.2,81*
Cc1ccc(C(=O)Nc2nc3ccccc3n2CCN2CCCC2)cc1,2.8*,0.9,9,1.1,-10
CCOC(=O)CCCn1c(C)nc(=O)c(-c2ccccc2)c1C,1,1,-2,1,-2
NC(=O)c1c(NC(=O)Cc2cccs2)sc2c1CCC2,0.7,0.4,58*,0.6,44
CCN(CC)S(=O)(=O)c1ccc2c3c(cccc13)C(=O)N2,1.1,0.9,7,0.1,89*
COc1cc2c(cc1OC)C1=C(C#N)CC/C(=N\S(=O)(=O)c3cccc(Cl)c3)N1CC2,1.1,0.4,63*,0.7,27
COc1cc(C2C(C#N)=C(C)NC3=C2C(=O)c2ccccc23)cc(OC)c1OC (stereo not drawn),1,0,98*,0.7,29
Cc1cccc(N(C)C(=O)c2cc3cc4ccc(C)cc4nc3o2)c1,1.3,0.8,24,0.3,70*
COc1ccc(N2C(=O)CCC(C(=O)NCc3cccnc3)C2c2ccc(OC)c(OC)c2)cc1 (stereo not drawn),1.5,0.8,16,0.8,19
COc1ccc(-n2c(Cc3cccn3C)nnc2SCC(=O)NCc2ccc(F)cc2)cc1,1.5,0.6,40,0.1,89*
CCCCSc1nc(N)c(NC(=O)c2ccco2)c(=O)[nH]1,1,1.1,-10,1.2,-21
CC(C)Cc1nnc(NC(=O)c2ccc([N+](=O)[O-])cc2)s1,1,1.3,-27,0.9,10
ClC(=C\c1ccccc1)/C=N/N1CCN(c2ccccn2)CC1,1,1,-5,1.1,-7

# Bioassay records from PubChem BioAssay.
